KB-3-1 cytotox: KB-3-1 parental cell cytotoxicity; AID 1347075; 1.4% of 400,000 active; Potency, µM (titrated, usually from 46.1 µM), most hits filed as cytotoxic; KB-3-1 viability, CellTiter-Glo ATP luminescence, 72 h; further: potency means the concentration at half of the fitted maximal effect; on the % scale 0 is the no-effect control and ±100 the full control effect; nearly all actives have a fitted effect of over 60% in size
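KB-3-1 parental drug-naive adenocarcinoma cells in DMEM/10% FBS, incubated 72 h at 37 C with pin-transferred compounds across a concentration series. Viability by CellTiter-Glo luminescence; concentration-response curves fitted after normalization.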
MCF10A rereplic: DNA re-replication induction in MCF 10a cells; 2.9% of 350,000 active; MCF 10A DNA re-replication, Hoechst nuclear intensity, 48 h; Potency, µM (series often up to 46.1 µM), for inactives: at the top dose activity, positive = re-replication, most hits filed as activators; AID 624296; further: potency means the concentration at half of the fitted maximal effect; % of control where 0% means no effect; nearly all actives have a fitted effect of over 50% in size
KCNH2 WT inh: inhibitors of human wildtype KCNH2 potassium channel; Q12809; U2OS, BacMam KCNH2, thallium flux FluxOr; stronger effect = lower value; activity change, % at 1.84 µM; 0.37% of 340,000 active; AID 720551;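 active means maximum activity change below -70%; inconclusive means maximum activity change between -70% and -50%; inactive means maximum activity change above -50%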; further: on the % scale 0 is the no-effect control and ±100 the full control effect
Target sequence (Q12809 whole entry, looked up): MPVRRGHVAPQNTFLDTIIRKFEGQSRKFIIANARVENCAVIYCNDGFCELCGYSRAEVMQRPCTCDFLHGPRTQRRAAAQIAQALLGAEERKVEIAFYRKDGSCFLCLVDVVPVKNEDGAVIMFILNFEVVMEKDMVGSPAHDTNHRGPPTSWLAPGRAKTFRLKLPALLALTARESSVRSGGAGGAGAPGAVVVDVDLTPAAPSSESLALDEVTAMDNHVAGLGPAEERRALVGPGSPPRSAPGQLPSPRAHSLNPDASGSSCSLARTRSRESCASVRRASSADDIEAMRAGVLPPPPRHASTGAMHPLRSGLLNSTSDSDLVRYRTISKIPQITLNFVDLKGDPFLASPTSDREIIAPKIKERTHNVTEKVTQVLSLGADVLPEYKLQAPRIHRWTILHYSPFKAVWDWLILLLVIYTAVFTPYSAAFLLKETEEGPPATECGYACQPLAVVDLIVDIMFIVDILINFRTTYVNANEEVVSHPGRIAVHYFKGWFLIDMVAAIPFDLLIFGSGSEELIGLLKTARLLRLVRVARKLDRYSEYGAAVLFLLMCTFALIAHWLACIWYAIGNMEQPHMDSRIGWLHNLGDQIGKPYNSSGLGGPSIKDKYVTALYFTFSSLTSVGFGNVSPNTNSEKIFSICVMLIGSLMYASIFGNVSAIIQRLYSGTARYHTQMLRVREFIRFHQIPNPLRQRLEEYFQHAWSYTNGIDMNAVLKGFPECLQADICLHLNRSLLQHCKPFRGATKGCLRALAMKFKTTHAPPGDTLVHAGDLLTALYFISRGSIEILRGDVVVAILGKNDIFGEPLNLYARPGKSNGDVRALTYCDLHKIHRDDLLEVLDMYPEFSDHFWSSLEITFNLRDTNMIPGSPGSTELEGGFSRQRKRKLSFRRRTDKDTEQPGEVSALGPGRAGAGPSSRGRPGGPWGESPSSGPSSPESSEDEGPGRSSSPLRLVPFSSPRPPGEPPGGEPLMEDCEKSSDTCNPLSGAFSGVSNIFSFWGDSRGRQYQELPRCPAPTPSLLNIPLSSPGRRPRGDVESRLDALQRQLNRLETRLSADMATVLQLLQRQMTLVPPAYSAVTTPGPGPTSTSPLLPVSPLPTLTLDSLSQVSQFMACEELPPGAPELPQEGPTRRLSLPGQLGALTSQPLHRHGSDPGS
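U2OS cells transduced with wild-type KCNH2 virus are loaded with FluxOr dye for 45 min, and thallium flux is measured in kinetic reads before and after stimulation buffer. Rate constants are normalized to DMSO controls.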
KCNH2 3.1 block: blocks the human KCNH2 3.1 channel isoform; activity change, % (tested at about 1.8 µM); U2OS KCNH2 3.1, thallium flux FluxOr; stronger effect = lower value; 0.95% of 340,000 active;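 active means maximum activity change below -70%; inconclusive means maximum activity change from -70% to -50%; inactive means maximum activity change above -50%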;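 further: thallium influx rate constant from kinetic fluorescence after stimulation buffer; on the % scale 0 is the no-effect control and ±100 the full control effect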
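FluxOr-based Tl+ influx in U2OS cells transduced with KCNH2 3.1 virus; rate constants normalized to DMSO controls.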
KB-V1 MDR tox: kills drug-selected multidrug resistant KB-V1 cells. KB-V1 MDR cells viability, CellTiter-Glo, 72 h. 3.4% of 400,000 active. Potency, µM (titrated, usually from 46.1 µM), usual class: cytotoxic. AID 1347076; further: potency means the concentration at half of the fitted maximal effect; on the % scale 0 is the no-effect control and ±100 the full control effect; nearly all actives have a fitted effect of over 60% in size
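Cytotoxicity toward P-gp-expressing KB-V1 cells was determined as loss of CellTiter-Glo luminescence after 72 h at 37 degrees C. Compounds were tested in quantitative HTS format across a concentration range, with curves fitted to normalized data.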
SW480 rerep: induces DNA re-replication in SW480 colon adenocarcinoma cells | SW480 DNA re-replication, Hoechst DNA content imaging, 48 h | 1.8% of 340,000 active | Potency, µM (highest dose often 46.1 µM), for the others: at the top dose re-replication activation, most hits filed as activators | AID 624297; further: potency means the concentration at half of the fitted maximal effect; % of control where 0% means no effect; nearly all actives have a fitted effect of over 55% in size
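Treated cells incubate 48 hr (37 C, 5% CO2), are stained 40 min with Hoechst, and nuclear fluorescence is enumerated; a rise in nuclei with high DNA signal marks re-replication.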
* hit, by the source's call; i = inactive; ? = inconclusive; / = not tested or not shown. Sampled rows, rich in hits. Any-hit rate of the full collection: about 7.6%. Unless noted, the call rests on the fitted dose curve; in most records, active means well fitted curve in the direction sought with a large enough effect; inconclusive means small, poorly fitted or top-dose-only effect, or another doubt; inactive means no such curve, though single readings can be large; an effect the other way counts as inactive or inconclusive.

SMILES	KB-3-1 cytotox	MCF10A rereplic	KCNH2 WT inh	KCNH2 3.1 block	KB-V1 MDR tox	SW480 rerep
O=C(Nc1c(F)c(F)c(F)c(F)c1F)NC1CCCCC1	i	2.0%	-13.8	19.0	16.4µM*	3.8%
Cc1noc(C)c1S(=O)(=O)Nc1ccc2c(c1)C(=O)N([C@@H](C)CO)C[C@H](C)[C@@H](CN(C)Cc1ccc(C(F)(F)F)cc1)OCCCC[C@H](C)O2	?	/	-4.8	-7.1	?	/
COc1ccc(C(=O)CC(=O)c2ccccc2)cc1	i	1.8%	-12.1	-6.9	?	2.91µM*
Cc1ccc(OC(=O)c2oc3ccc(F)cc3c2C)c(C)c1	i	?	15.8	-8.5	i	18.4µM*
N#C/C(=C\c1ccccn1)c1ccccn1	?	20.6µM*	-0.1	-3.0	i	14.6µM*
O=C(c1cnn(-c2ccc(F)cc2)c1-n1cccc1)N1CCN(c2ccccc2)CC1	?	/	/	/	23.1µM*	/
COc1ccc2c(c1)C(=O)CCC2c1ccccc1 (stereo unspecified)	i	11.2%	8.0	-119.7*	i	8.4%
CCc1nc2ccccc2n1Cc1ccccc1OC	?	2.8%	0.2	-2.4	14.6µM*	-5.5%
Cc1ccc(Cl)cc1NC(=O)C(C)n1nnc2sc3c(c2c1=O)CCCC3 (stereo unspecified)	i	/	/	/	i	/
CCc1ccc(NC(=O)CSc2nc(=O)n3cc(C)ccc3n2)cc1	i	?	-9.7	-10.4	i	-14.2%
Cc1sc(N/N=C/c2cccs2)nc1-c1ccccc1	?	?	1.4	0.0	i	0.2%
CCN(c1cccc(C(F)(F)F)c1)S(=O)(=O)c1ccc2c(c1)CCN2C(=O)C1CC1	11.2µM*	27.3%	7.3	-3.6	?	-0.6%
CC1(C2CC2)NC(=O)N(CC(=O)Nc2ccccc2F)C1=O (stereo unspecified)	i	-2.0%	-14.3	-0.1	i	-0.7%
CC(=O)Nc1ccc2cc3ccc(NC(C)=O)cc3nc2c1	23.1µM*	-7.9%	7.3	12.4	i	-3.9%
O=C(Cn1ncc(Cl)c(Cl)c1=O)N1CCOCC1	?	3.66µM*	1.9	-9.1	i	2.91µM*
Cn1cccc1Cc1nnc(SCC(=O)NCCc2ccccc2)n1C	i	-1.3%	2.7	/	i	-6.7%
CN(C(=O)C(C)(C)C)[C@H]1C[C@H]2c3[nH]c4ccccc4c3CCN2C(=O)[C@H]1CO	i	/	10.0	-12.4	i	/
CC(O)CNc1ncnc2cc(-c3ccc(F)cc3)sc12 (stereo unspecified)	i	13µM*	-5.5	27.0	?	?
Cc1ccc2[nH]c3c(c2c1)CCNC3=O	?	0.1%	-6.9	13.1	5.8µM*	-12.6%
Cc1cccc(N2CCN(C(=O)c3ccc(Cl)c(NC4=NC5CS(=O)(=O)CC5S4)c3)CC2C)c1 (stereo unspecified)	i	0.0%	-1.0	22.4	?	-17.5%
O=C(c1ccc(N2CCN(C(=O)c3ccccc3)CC2)cc1)c1cccc(F)c1	?	9.2µM*	0.2	15.4	9.2µM*	7.5%
Cc1ccc(C(=O)CSc2nnc(COc3cccc4cccnc34)o2)cc1	i	-0.8%	26.7	3.5	i	-7.2%
Cc1cc(-c2ccc(C)c(S(=O)(=O)N3CCOc4ccc(Cl)cc43)c2)on1	i	/	/	/	i	/
CN(c1ccccc1)S(=O)(=O)c1cccc(NC(=O)Cn2cnc3ccccc3c2=O)c1	?	11.2%	3.4	-12.4	23.1µM*	-2.1%
CC(C)Sc1nc2ccc(Br)cc2[nH]1	i	-23.9%	5.3	4.8	i	-7.8%
CN(C)C(=S)Nc1ccc(S(=O)(=O)N2CCCCC2)cc1	i	-0.8%	0.6	6.0	i	-15.4%
Cc1[nH]c2ccccc2c1CCNC(=O)c1ccc2c(c1[N+](=O)[O-])C(=O)c1ccccc1C2=O	i	?	4.7	-12.7	16.4µM*	?
